Source: PubChem BioAssay (NCATS)
Results filed as inconclusive are left out. The source made the active and inactive calls. The call rests on the fitted dose curve; in most records, active means well fitted curve in the direction sought with a large enough effect; inconclusive means small, poorly fitted or top-dose-only effect, or another doubt; inactive means no such curve, though single readings can be large; an effect the other way counts as inactive or inconclusive.

Experiments:
[1] = system: HACAT; experiment: qHTS assay to identify novel small-molecules to repurpose for Merkel cell carcinoma treatment (AID 1296009); conditions: MCC and control cell lines, CellTiter-Glo viability, 72 h; at 44.8 µM (top of the series) unless noted; further: nearly all actives have a fitted effect of over 60% in size
Method in brief: (§1)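 CellTiter-Glo luminescence after 72 hr compound exposure at 37 degree celsius gave cell viability. Libraries NPC and MIPE were run as 8- and 11-point dose responses; RLUs normalized to DMSO (negative) and no-cell (cytotoxicity) controls.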

[2] = system: NIH3T3; experiment: as above; conditions: MCC and control cell lines, CellTiter-Glo viability, 72 h; at 44.8 µM (top of the series) unless noted
Method in brief: as §1

[3] = system: C33A; experiment: Primary qHTS to identify gynecologic anti-cancer compounds using libraries of approved drugs and bioactive compounds (AID 1345084); conditions: Gynecologic cancer cell panel viability, ATPlite luminescence, 48 h; series mostly up to 57.5 µM; further: nearly all actives have a fitted effect of over 55% in size
Method in brief: (§2)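 Cells, 1,000 per well, plated 16 h, then exposed 48 h at 37 C to compounds. Viability by ATPlite luminescence after 15 min at room temperature.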

[4] = system: CAOV3; experiment: as above; conditions: Gynecologic cancer cell panel viability, ATPlite luminescence, 48 h; series mostly up to 57.5 µM
Method in brief: as §2

[5] = system: CASKI; experiment: as above; conditions: Gynecologic cancer cell panel viability, ATPlite luminescence, 48 h; series mostly up to 57.5 µM
Method in brief: as §2

[6] = system: Es-2; experiment: as above; conditions: Gynecologic cancer cell panel viability, ATPlite luminescence, 48 h; series mostly up to 57.5 µM
Method in brief: as §2

[7] = system: HeLa; experiment: as above; conditions: Gynecologic cancer cell panel viability, ATPlite luminescence, 48 h; series mostly up to 57.5 µM
Method in brief: as §2

[8] = system: Hek293T; experiment: as above; conditions: Gynecologic cancer cell panel viability, ATPlite luminescence, 48 h, control line for the selectivity index; series mostly up to 57.5 µM
Method in brief: as §2

[9] = system: JEG-3; experiment: as above; conditions: Gynecologic cancer cell panel viability, ATPlite luminescence, 48 h; series mostly up to 57.5 µM
Method in brief: as §2

Measured: Potency

CCC/C=C/C=C/C1CC(O)C(O)C(=O)C1CO (configuration not stated)
inactive: all assays above

O=C(O)CCc1ccc(NCc2cccc3c2CCCN3CCOc2ccccc2)cc1F
inactive: all assays above

C=C1CC/C=C(/C(=O)O)CCC2C1CC2(C)C (configuration not stated)
inactive: all assays above

CC1(O)CC(O)C2C(C(=O)O)=COC(OC3OC(CO)C(O)C(O)C3OC(=O)/C=C/c3ccc(O)cc3)C21 (configuration not stated)
inactive: [1] inactive [at 17.4 µM] | [2] inactive [at 17.4 µM] | [3] | [4] | [5] | [6] | [7] | [8] | [9]

COc1cc(/C=C/CO[C@@H]2O[C@H](CO)[C@@H](O)[C@H](O)[C@H]2O)cc(OC)c1O[C@@H]1O[C@H](CO)[C@@H](O)[C@H](O)[C@H]1O
inactive: [1] inactive [at 17.4 µM] | [2] inactive [at 17.4 µM] | [3] | [4] | [5] | [6] | [7] | [8] | [9]

CC(C)Oc1ccc(-c2nc(-c3cccc4c3CCC4NCCC(=O)O)no2)cc1C#N (configuration not stated)
inactive: all assays above

CC(=O)NC1C(OC2CCC3(C)C(CCC4(C)C3CC=C3C5CC(C)(C)CCC5(C(=O)O)C(O)CC34C)C2(C)C)OC(CO)C(O)C1O (configuration not stated)
inactive: [1] inactive [at 17.4 µM] | [2] inactive [at 17.4 µM] | [3] | [4] | [5] | [6] | [7] | [8] | [9]

CC1(C)C[C@H](O)C[C@@]2(C)[C@H]1[C@H](O)C=C1COC(=O)[C@@]12O
inactive: all assays above

COCCN1CCC(C(=O)NO)(S(=O)(=O)c2ccc(Oc3ccc(OC(F)(F)F)cc3)cc2)CC1
inactive: all assays above

C[C@@H]1O[C@@H](OC(=O)Cc2ccccc2)[C@H](O)[C@H](O)[C@H]1O
inactive: all assays above

COC1OC(OC)C(O)(CCC2(C)C(C)CCC3(C)C2CC(O)C(O)C32CO2)C1O (configuration not stated)
inactive: [1] inactive [at 17.4 µM] | [2] inactive [at 17.4 µM] | [3] | [4] | [5] | [6] | [7] | [8] | [9]

COc1cc(C2Oc3c(OC)cc(/C=C/C(=O)OC4CC(O)(C(=O)O)CC(O)C4O)cc3C2CO)ccc1O (configuration not stated)
inactive: [1] inactive [at 17.4 µM] | [2] inactive [at 17.4 µM] | [3] | [4] | [5] | [6] | [7] | [8] | [9]

CC1CC2OCC3(O)CCC(O)C(C14CC(c1ccoc1)OC4=O)C23CO (configuration not stated)
inactive: all assays above
